From PubChem BioAssay (EPA / NIEHS)
The source made the active and inactive calls. Rule for the calls: active = hit-call score of the fitted dose curve at least 0.9, where 1 is the maximum; inactive = score below 0.9.

Experiment: ATG_VDRE_CIS: Attagene CIS-FACTORIAL HepG2 Assay for human Vitamin D Receptor Element (VDRE) (AID 2282968)
Details: HepG2 VDRE cis-reporter transcription, actives raise or lower the signal
Protocol: ATG_CIS is a cell-based, multiplexed-readout assay that uses HepG2, a human liver cell line, with measurements taken at 24 hours after chemical dosing in a 24-well plate.ATG_VDRE_CIS is one of 52 assay component(s) measured or calculated from the ATG_CIS assay. It is designed to make measurements of mRNA induction, a form of inducible reporter, as detected with fluorescence intensity signals by Reverse transcription polymerase chain reaction (RT-PCR) and Capillary electrophoresis technology.Data from the assay component ATG_VDRE_CIS was analyzed into 1 assay endpoint. This assay endpoint, ATG_VDRE_CIS, was analyzed with bidirectional fitting relative to DMSO as the negative control and baseline of activity. Using a type of inducible reporter, measures of mRNA for gain or loss-of-signal activity can be used to understand the reporter gene at the transcription factor-level as they relate to the gene VDR. Furthermore, this assay endpoint can be referred to as a primary readout, because this assay has produced multiple assay endpoints where this one serves a reporter gene function. To generalize the intended target to other relatable targets, this assay endpoint is annotated to the nuclear receptor intended target family, where the subfamily is non-steroidal.
Human liver HepG2 cells are transiently transfected with multiple reporter transcription units (MRTUs) in 6-well plates using FuGene 6 reagent (Roche; 3 ml FuGene/1 mg DNA). The MRTU constructs are regulated by a cis-regulating element (promoter). […] A major difference between the CIS and TRANS system is that in CIS activities of endogenous TFs are measured, whereas the TRANS assay evaluates changes in activities of exogenous, chimeric NR-Gal4 proteins. […] At the end of 24 hour incubation, total RNA was isolated using TriZol reagent (Invitrogen). The isolated RNA is then reverse-transcribed using oligo(dT) primer and Mo-MLV reverse transcriptase (Invitrogen) with DNAse I (Ambion) treatment for 30 min. The one-tenth of the produced cDNA was amplified by PCR using Taq DNA polymerase (Invitrogen) and two reporter sequence-specific primers. The PCR products were fluorescently labeled by primer extension with 6-arboxyfluorescein (6-FAM) 5'-labeled reporter sequence-specific primer (2 min at 95 C, 20 s at 68 C and 10 min at 72 C) and these products were digested with 5U of HpaI (New England Biolabs) for 2h at 37 C. The fragments were purified using Qiaquick PCR columns (Qiagen), analyzed on an ABI 3130xL genetic analyzer (Applied Biosystems) with peak positions identified by using a set of X-rhodamine (ROX)-labeled MapMarker1000 molecular weight standards (BioVentures). The raw capillary electrophoresis data was processed using Attagraph software (Attagene).

| Structure (SMILES) | outcome | AC50 |
| --- | --- | --- |
| CCCCOCCOCCOC(C)=O | inactive |  |
| CC(C)CCOCc1ccccc1 | inactive |  |
| O=C(C=Cc1ccccc1)OCCc1ccccc1 |  | 28 µM (active) |
| [Cl][Sc]([Cl])[Cl] | inactive |  |
| C=Cc1ccc(OC(C)=O)cc1 | inactive |  |
| CC(=O)/C=C/C1C(C)=CCCC1(C)C (stereo not given) |  | 13.3 µM (active) |
| Cc1cc(C)c(C=O)c(C)c1 |  | 3.24 µM (active) |
| C=Cc1cccc(C)c1 | inactive |  |
| CC(C)C(=O)OCCOc1ccccc1 | inactive |  |
| CC(C)[N+](C)(CCOC(=O)C1c2ccccc2Oc2ccccc21)C(C)C | inactive |  |
| CCOC(=O)c1ccc(C)cc1 | inactive |  |
| COc1ccc(-c2coc3cc(O)cc(O)c3c2=O)cc1 |  | 27 µM (active) |
| C=C(C)C(=O)OCCOC(=O)C(=C)C | inactive |  |
| C1CCSC1 | inactive |  |
| Fc1ccc(Br)cc1 | inactive |  |
| CC/C=C\C/C=C\C/C=C\CCCCCCCC(=O)OC | inactive |  |
| CCCCCCOC(=O)CCCCC(=O)OCCCCCC | inactive |  |
| Nc1ccc(C(=O)OCCCOC(=O)c2ccc(N)cc2)cc1 |  | 48.8 µM (active) |
| CCc1cccc(CC)c1 | inactive |  |
| CC(=O)C(C)C | inactive |  |

| Structure (SMILES) | outcome | AC50 |
| --- | --- | --- |
| CC(c1cc(C(C)(C)C)cc(C(C)(C)C)c1O)c1cc(C(C)(C)C)cc(C(C)(C)C)c1O | inactive |  |
| CCCCCCCCCCCCc1ccc(O)cc1 | inactive |  |
| O=c1c(O)c(-c2ccc(O)cc2O)oc2cc(O)cc(O)c12 | inactive |  |
| C=CC(=O)OCCCCCCCCCC | inactive |  |
| CCOC(=O)CC(=O)c1ccccc1 | inactive |  |
| Clc1cc(Cl)c(Cl)c(Cl)c1Cl |  | 56.2 µM (active) |
| CCOB(OCC)OCC | inactive |  |
| C=CCNCC=C | inactive |  |
| COC(OC)(C(=O)c1ccccc1)c1ccccc1 |  | 5.89 µM (active) |
| CCCCCCCCCC(C)=O | inactive |  |
| CC=C(C)C=CC=C(C)C |  | 27.7 µM (active) |
| CCCCCCCCCC[N+](C)(CCCCCCCCCC)CCC[Si](OC)(OC)OC | inactive |  |
| Clc1cccnc1 | inactive |  |
| CCCCCCC=O | inactive |  |
| CC(C)CO | inactive |  |
| C=CC(=O)O[C@H]1C[C@@H]2CC[C@@]1(C)C2(C)C | inactive |  |
| COCC(=O)O | inactive |  |
| C=CCCCCCCCCC=O | inactive |  |
| CC1C(C)(C)C2=C(C(=O)CCC2)C1(C)C (stereo not given) | inactive |  |
| COc1ccc(C(=O)/C(Br)=C\C(=O)O)cc1 |  | 35.7 µM (active) |
